This is an account of results in PubChem BioAssay.

Molecules are shown by their SMILES. Calls of active or inactive are those of the source.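 Rule for the calls: active = GFP response below 50% of the DMSO control; inconclusive = fewer than 70 events counted for a yeast strain; inactive = the rest.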

The nature of the first test: hit retest on RPL19A-GFP reporter strain – cell-based, S. cerevisiae, flow cytometry, cherry picks, mother/daughter gates, confirmation (AID 2270). The conditions noted are these: 3 h, at 10 µM, stronger effect = lower value, 100 = same GFP as DMSO wells. On the technique in general: A flow cytometer gives signals particle by particle.
Take `COc1ccc(Cc2nnc(NC(=O)c3ccccc3F)s2)cc1`: the GFP response vs DMSO is 97.6% (inactive). On the same count and under the same terms, the result for `COC(=O)c1cccc(-n2c(CCC(=O)O)ccc2-c2cccs2)c1` reads 99.2% (inactive).

As to `CC(=O)Oc1ccc(/C=c2\sc3ncnn3c2=O)cc1`, the GFP response vs DMSO is 100% (inactive). In the case of `CCNC(=O)c1c(O)c2cccc3c2n(c1=O)CC3`, the GFP response vs DMSO is 103% (inactive). Take `Cc1ccc(C(=O)NNC(=S)NC(=O)c2ccco2)cc1`: the GFP response vs DMSO was 112% (inactive).

As to `CCOC(=O)c1sc(NC(=O)CN2C(=O)c3cccc4cccc(c34)C2=O)nc1C`, the GFP response vs DMSO is 96.6% (inactive). Regarding `Cc1ccc(NC(=O)c2ccccc2O)cc1`, the GFP response vs DMSO was 103% (inactive). As to `O=C(NCCN1CCOCC1)c1ccc(CS(=O)(=O)Cc2ccccc2F)o1`, the GFP response vs DMSO was 99.6% (inactive).

Turning to `Cc1ccc(-n2nnnc2C(Cl)(Cl)c2nnnn2-c2ccc(C)cc2)cc1`, the GFP response vs DMSO is 99.7% (inactive). As for `COc1ccc(CC(=O)Oc2ccccc2C)cc1`, the GFP response vs DMSO was 98% (inactive). Turning to `Cc1ccc(S(=O)(=O)N(Cc2ccccc2)Cc2ccco2)cc1`, the GFP response vs DMSO was 102% (inactive).

Regarding `Cc1cc(NC(=O)c2cccnc2Cl)ccc1NC(=O)c1cc2ccccc2o1`, the GFP response vs DMSO was 98% (inactive). Regarding `Cc1ccc(NC(=O)CCCSc2nc3ccccc3[nH]2)cc1`, the GFP response vs DMSO is 99.6% (inactive). Still for that read-out and setting: the result for `Cc1ccc(C(=O)Sc2cccccc2=O)cc1` reads 101% (inactive); that for `COc1ccccc1-c1noc(CCC(=O)Nc2cccc(C(F)(F)F)c2)n1`, 98.2% (inactive); that for `Nc1cccnc1S(=O)(=O)c1ccccc1`, 98.8% (inactive).

For the compound `O=C(O)CCc1ccc(-c2ccccc2)o1`, the GFP response vs DMSO is 94.4% (inactive).

On to `Nc1nc(SCC(=O)Nc2cc(C(F)(F)F)ccc2N2CCOCC2)n[nH]1`, for which the GFP response vs DMSO is 99% (inactive). In the case of `Cc1ncc2c(n1)-c1cc(F)ccc1SC2`, the GFP response vs DMSO was 104% (inactive).

As for `Cc1ccc2c(c1)c(/C=C/c1cc[n+](C)cc1)c(C)n2C`, the GFP response vs DMSO was 107% (inactive).

In the case of `COc1ccc(CCNC2=C(Cl)C(=O)N(CCc3ccc(OC)c(OC)c3)C2=O)cc1OC`, the GFP response vs DMSO is 99.1% (inactive). On to `Cc1cccc(NC(=S)NCC23C=CC(O2)C2C(=O)N(c4ccc(Cl)cc4)C(=O)C23)c1` (centres undefined), for which the GFP response vs DMSO was 100% (inactive).

With `O=C(CSc1nnc(-c2ccccn2)n1Cc1ccccc1)N1CCOCC1`, the GFP response vs DMSO was 103% (inactive).

For `COc1ccc(-c2nc(-c3ccccc3OC)no2)cc1OC`, the GFP response vs DMSO was 100% (inactive).

Still in this test, the particulars now being: 3 h, measured here: daughter cell gate, at 10 µM, stronger effect = lower value, 100 = same GFP as DMSO wells.
In turn, `Cc1cccn2c(=O)c(/C=C(\C#N)C(N)=O)c(N3CCN(Cc4ccc5c(c4)OCO5)CC3)nc12` came in with a GFP response vs DMSO of 101%.

Compound `O=S(=O)(CCN(CCS(=O)(=O)C(F)(F)F)CC1CCCO1)C(F)(F)F` (centres undefined) displayed a GFP response vs DMSO of 96.2%. Same read-out and setting: the result for `COc1cc(NC(=O)C(C)C)ccc1NC(=O)c1cc2ccccc2o1` reads 99.8%; that for `COc1cc(/C=C2/N=C(c3ccccc3)OC2=O)c(F)cc1OCc1ccccc1`, 100%; that for `Cc1cccc(C)c1OCCOC(=O)c1n[nH]c2ccccc12`, 97%. `Cc1ccc(/C=N\NC(=O)c2cc(OCC(F)(F)F)ccc2OCC(F)(F)F)cc1` returned a GFP response vs DMSO of 101%. The compound `CCOCCCNC(=O)/C(C#N)=C/c1ccc([N+](=O)[O-])o1` returned a GFP response vs DMSO of 91.2%. `O=c1[nH]c(CN2CCCCC2)nc2c1C1(CCCCC1)Cc1ccccc1-2` gave a GFP response vs DMSO of 100%. `CSC1=NC(=O)/C(=C/c2ccc(SC)cc2)S1` registered a GFP response vs DMSO of 78%. The compound `COC(=O)Nc1c(-c2ccccc2)nc2ccccn12` showed a GFP response vs DMSO of 98.1%.

On to `CCCc1[nH]nc2c1C(c1ccc(O)c(OC)c1)C(C#N)=C(N)O2` (centres undefined), for which the GFP response vs DMSO worked out at 101%. Same read-out and setting: the result for `CCc1ccc2c(c1)/C(=C/C(=O)c1cccs1)C(=O)N2` reads 94.7%; that for `CCN(C(=O)c1ccccc1Cl)c1ccccc1`, 99%; that for `COCCNc1c(-c2ccc(O)cc2)nc2ccc(Cl)cn12`, 97.4%. `CC(C)(C)c1ccc(C(=O)N/N=C/c2cccc(Cl)c2)cc1` had a GFP response vs DMSO of 96.4%. Still for that read-out and setting: the result for `O=C(COC(=O)C1CCN(c2ccc(C(F)(F)F)cn2)CC1)Nc1cccc(F)c1` reads 94.6%; that for `COc1ccc(Cc2nnc(NC(=O)c3ccccc3F)s2)cc1`, 96.4%; that for `COC(=O)c1cccc(-n2c(CCC(=O)O)ccc2-c2cccs2)c1`, 98.9%.

`CC(=O)Oc1ccc(/C=c2\sc3ncnn3c2=O)cc1` had a GFP response vs DMSO of 102%. As for `CCNC(=O)c1c(O)c2cccc3c2n(c1=O)CC3`, the GFP response vs DMSO worked out at 101%. Compound `Cc1ccc(C(=O)NNC(=S)NC(=O)c2ccco2)cc1` gave a GFP response vs DMSO of 113%.

In turn, `CCOC(=O)c1sc(NC(=O)CN2C(=O)c3cccc4cccc(c34)C2=O)nc1C` returned a GFP response vs DMSO of 98.1%. Same read-out and setting: the result for `Cc1ccc(NC(=O)c2ccccc2O)cc1` reads 102%; that for `O=C(NCCN1CCOCC1)c1ccc(CS(=O)(=O)Cc2ccccc2F)o1`, 100%; that for `Cc1ccc(-n2nnnc2C(Cl)(Cl)c2nnnn2-c2ccc(C)cc2)cc1`, 98.8%. The compound `COc1ccc(CC(=O)Oc2ccccc2C)cc1` returned a GFP response vs DMSO of 99.6%. `Cc1ccc(S(=O)(=O)N(Cc2ccccc2)Cc2ccco2)cc1` returned a GFP response vs DMSO of 103%.

`Cc1cc(NC(=O)c2cccnc2Cl)ccc1NC(=O)c1cc2ccccc2o1` displayed a GFP response vs DMSO of 97.1%.

Compound `Cc1ccc(NC(=O)CCCSc2nc3ccccc3[nH]2)cc1` returned a GFP response vs DMSO of 99.1%. `Cc1ccc(C(=O)Sc2cccccc2=O)cc1` returned a GFP response vs DMSO of 99.4%. Take `COc1ccccc1-c1noc(CCC(=O)Nc2cccc(C(F)(F)F)c2)n1`: the GFP response vs DMSO was found to be 97.9%.

`Nc1cccnc1S(=O)(=O)c1ccccc1`: the GFP response vs DMSO came out at 97.8%. Regarding `O=C(O)CCc1ccc(-c2ccccc2)o1`, the GFP response vs DMSO was determined as 92.6%. For the compound `Nc1nc(SCC(=O)Nc2cc(C(F)(F)F)ccc2N2CCOCC2)n[nH]1`, the GFP response vs DMSO amounted to 99.9%. Regarding `Cc1ncc2c(n1)-c1cc(F)ccc1SC2`, the GFP response vs DMSO stood at 105%. With `Cc1ccc2c(c1)c(/C=C/c1cc[n+](C)cc1)c(C)n2C`, the GFP response vs DMSO worked out at 109%.

In turn, `COc1ccc(CCNC2=C(Cl)C(=O)N(CCc3ccc(OC)c(OC)c3)C2=O)cc1OC` showed a GFP response vs DMSO of 98.5%. Take `Cc1cccc(NC(=S)NCC23C=CC(O2)C2C(=O)N(c4ccc(Cl)cc4)C(=O)C23)c1` (centres undefined): the GFP response vs DMSO came to 103%. Compound `O=C(CSc1nnc(-c2ccccn2)n1Cc1ccccc1)N1CCOCC1` had a GFP response vs DMSO of 102%. On to `COc1ccc(-c2nc(-c3ccccc3OC)no2)cc1OC`, for which the GFP response vs DMSO came to 98.8%.
